# This is part of a sample that, as a whole, favours compounds with a hit. Of some 83,000 tested, about 20% had one in any assay.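 In brief: 96-well plates, 48 h treatment, single concentration, percent growth endpoint.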 Values without a mark were called inactive. Active and inactive are the calls of the source. The calls were made as follows: active = growth percent below 10; inactive = the rest.
# What was measured:
# Test in all cases: NCI-60 one-dose screen, 48 h (100 = growth as untreated, 0 = no growth, -100 = all killed)
# [1] = tested on: NCI-H23 lung; conditions: 10 µM unless noted
# [2] = tested on: NCI-H226 lung; conditions: 10 µM unless noted
# [3] = tested on: NCI-H322M lung; conditions: 10 µM unless noted
# [4] = tested on: HOP-62 NSCLC; conditions: 10 µM unless noted
# [5] = tested on: NCI-H460 lung; conditions: 10 µM unless noted
# [6] = tested on: HOP-92 NSCLC; conditions: 10 µM unless noted
# [7] = tested on: NCI-H522 lung; conditions: 10 µM unless noted
# [8] = tested on: A549/ATCC NSCLC; conditions: 10 µM unless noted
# [9] = tested on: 786-0 renal; conditions: 10 µM unless noted
# [10] = tested on: COLO 205 colon; conditions: 10 µM unless noted
# [11] = tested on: DU-145 prostate; conditions: 10 µM unless noted
# [12] = tested on: K-562 leukemia; conditions: 10 µM unless noted
# [13] = tested on: MALME-3M melanoma; conditions: 10 µM unless noted
# [14] = tested on: MDA-MB-231 breast; conditions: 10 µM unless noted
# [15] = tested on: RXF 393 renal; conditions: 10 µM unless noted
# [16] = tested on: SF-268 CNS; conditions: 10 µM unless noted
# [17] = tested on: SF-295 CNS; conditions: 10 µM unless noted
# [18] = tested on: SF-539 CNS; conditions: 10 µM unless noted
# [19] = tested on: UACC-257 melanoma; conditions: 10 µM
# [20] = tested on: M14 melanoma; conditions: 10 µM unless noted
SMILES,growth [1],growth [2],growth [3],growth [4],growth [5],growth [6],growth [7],growth [8],growth [9],growth [10],growth [11],growth [12],growth [13],growth [14],growth [15],growth [16],growth [17],growth [18],growth [19],growth [20]
NS(=O)(=O)c1ccc(Nc2nc(N/N=C/c3ccc(F)cc3)nc(Nc3ccccc3)n2)cc1,54.2%,50.8%,58.1%,17.9%,65.1%,63.5%,15.5%,7.78% (active),58.8%,20.9%,31.1%,54.6%,57.5%,61.8%,57.9%,41.3%,70.1%,62.2%,47.2%,57.9%
CC1CCc2c(sc3nc(SCC(=O)N/N=C/c4cccc(O)c4O)n(-c4ccccc4)c(=O)c23)C1 (stereo not given),88%,87.4%,96.8%,71.2%,88.4%,45.4%,83.1%,86.2%,99.7%,110%,74.7%,77.6%,95.1%,84.6%,-2.02% (active),105%,86.7%,94.7%,100%,84.4%
Cc1ccc(-c2csc(N/N=C/c3nc4ccccc4n3C3CC3)n2)cc1,82.9%,64.2%,91.5%,74.9%,84.4%,92.8%,-72.4% (active),41.1%,108%,8.64% (active),105%,-55.8% (active),-72.9% (active),80.4%,71.6%,80.1%,96.8%,66%,79.7%,89%
O=C1Nc2ccc(Br)cc2/C1=N\c1nnc(-c2ccc(Cl)cc2)o1,79.8%,80.3%,94.2%,66%,46.3%,79.7%,59.8%,54%,91.4%,83.3%,73.3%,16.9%,34.1%,75.2%,87.9%,75.2%,75.1%,64.5%,91.6%,51.2%
CCN1C(=O)N(CC)C2SC(N/N=C/c3ccc(OC)cc3)=NC21 (stereo not given),24.6%,51.2%,42.1%,48%,2.55% (active),36.4%,17.1%,23.9%,19.6%,2.66% (active),11.2%,15.7%,45.8%,23.4%,19.6%,49.7%,8.27% (active),-8.3% (active),80.4%,3.93% (active)
CCNC(=O)Oc1ccc(/C(=C(/C)c2ccc(Cl)cc2)c2ccc(OCCN3CCCC3)cc2)cc1,87.5%,95.8%,93.3%,97%,80.6%,83.2%,96.8%,73%,71.4%,88.8%,102%,13.5%,63.6%,88.5%,66.9%,90.5%,96.8%,76.4%,81.1%,68%
CC(=O)C1=NN(c2ccc(Cl)cc2)C(=O)CN1C,94.9%,105%,101%,103%,108%,107%,95.6%,96.2%,91.2%,106%,107%,114%,107%,105%,121%,108%,95.5%,97.8%,101%,101%
O=C(Nc1ccccc1)Nc1nc2ccc([N+](=O)[O-])cc2s1,0.812% (active),0.421% (active),10%,8.52% (active),4.82% (active),-22.2% (active),3.38% (active),8.07% (active),14.1%,-26.1% (active),14.7%,5.58% (active),-10.8% (active),-5.6% (active),-21.6% (active),13.4%,2.83% (active),9.38% (active),-8.53% (active),13%
Cc1ccc(/C=C/CC(=O)Nc2ccc(C(=O)Nc3ccc(F)cc3N)nc2)cn1,45.7%,50.3%,52.7%,51.1%,45.6%,-3.93% (active),2.35% (active),43.8%,51.4%,25%,34.9%,20.4%,23.9%,54.7%,37.2%,45.2%,49.1%,40.8%,32.9%,35.5%
N/C(=N\c1nc2c(Cl)cccc2s1)C(Cl)(Cl)Cl,93.2%,107%,0.236% (active),40.8%,24.2%,64.3%,89.1%,30%,90.9%,51.9%,3.92% (active),91.3%,104%,76.1%,55.2%,81%,20.1%,71.1%,90.7%,97.7%
O=C1/C(=C/c2ccccc2[N+](=O)[O-])Oc2ccc(O)cc21,43.7%,78.6%,79.8%,78.3%,72.3%,80%,-5.14% (active),84.8%,46.3%,20.2%,29.8%,4.21% (active),47.8%,30.2%,12.3%,78.5%,88.9%,15.2%,60.3%,54.9%
CSc1nccc(-c2c(-c3ccc(F)c(OCc4ccc(F)cc4)c3)nc3sccn23)n1,60.2%,76.6%,91.3%,104%,89.8%,54.5%,66.7%,78.7%,74.4%,83.8%,88.5%,59.7%,104%,65.8%,84%,83.9%,80.3%,73.3%,64.4%,89%
O=C(/C=C1\C=CN(CCCCCCF)c2ccccc21)n1ccc2ccccc21,89.5%,48.4%,96.6%,85.8%,110%,70.3%,86.4%,102%,111%,103%,109%,91.2%,91.6%,84.4%,121%,99.7%,94.6%,99.3%,103%,92%
O=C(NNc1nc2cc(F)c(F)cc2n2cccc12)c1ccncn1,18.3%,16.2%,28.9%,26.8%,9.5% (active),62.7%,2.02% (active),18%,11.9%,19.9%,22.2%,16.1%,34.4%,36.4%,30.4%,18.7%,15.9%,6.94% (active),15.7%,12.9%
COc1ccc(Cn2cc3c(c2-c2ccccc2)CCCc2cnoc2-3)cc1[N+](=O)[O-],74.8%,66.6%,96.2%,68.6%,56.4%,62.7%,58.2%,66.7%,87.6%,46.8%,84.2%,17.8%,60.5%,75.2%,49.6%,78.5%,69.5%,70.5%,75.3%,51%
O=c1[nH]c2cc(Cl)ccc2n1C1CCN(c2ccc3nnc(Cl)n3n2)CC1,91%,87.4%,87.7%,95.4%,100%,103%,87.2%,88.3%,97.3%,107%,99.8%,81.4%,104%,95.6%,83.7%,92.5%,87.5%,91%,95.9%,98.1%
CCC(CC)n1c(=O)c(SC2=NC3C(NN2)N(CC)C(=O)N3CC)c(C(=O)O)c2ccccc21 (stereo not given),11.7%,36.1%,54.7%,33.6%,3.21% (active),21.7%,-45% (active),36.5%,27.9%,-53.4% (active),16.2%,11.1%,68.1%,19.1%,13.4%,52.4%,22.3%,3.93% (active),59.9%,16%
COc1ccc(C(=O)c2c(N)c(C#N)cn2-c2cccc(OC)c2)cc1,49.8%,63.5%,62.6%,30.6%,27.8%,21.7%,3.14% (active),42.9%,37.5%,25.3%,50.6%,14.5%,40.5%,39.2%,17.3%,64.6%,-25.5% (active),-5.54% (active),47.5%,10.3%
CCOC(=O)Nc1cccc(-n2cnc3cc(-c4ccc(O)cc4)ccc32)c1,32.3%,33.3%,47.3%,46.7%,4.77% (active),116%,-12.7% (active),28.3%,31.6%,-4.06% (active),19.7%,7.15% (active),77.7%,33.7%,-12.8% (active),38.9%,14.6%,4.17% (active),83.6%,29.6%
C#CCOc1ccc(/C=N/Nc2nc(-c3cc4cc(Br)cc(Br)c4oc3=O)cs2)cc1,94.6%,93.8%,103%,105%,101%,89.3%,95%,97%,99.7%,100%,96.1%,90.7%,109%,96%,114%,84.8%,91.4%,84.4%,106%,98.2%
C=C(C)[C@@H]1CC[C@]2(C)[C@H](CC=C3[C@@H]4CC(C)(C)CC[C@]4(C(=O)NCC#CCN4CCN(C)CC4)CC[C@]32C)[C@@]1(C)CCC#N,79.4%,86.7%,85.8%,81.3%,10.7%,13%,78.3%,52.9%,52.3%,86.6%,63.4%,-7.15% (active),34.6%,47.8%,53.7%,65.4%,70.5%,87.7%,91.3%,-63.7% (active)
O=C(NCCNc1cc(-c2cn(-c3ccccc3)nc2-c2cccc(O)c2)ccn1)Nc1ccc(Cl)c(C(F)(F)F)c1,41.3%,81.5%,68.4%,85.3%,58.5%,44%,72.5%,61.8%,64.6%,92.9%,94.6%,35.5%,83%,36%,15.3%,48.6%,7.84% (active),40.2%,89.6%,48.3%
CC(C)(C)OC(=O)N1CCN(S(=O)(=O)/N=C2\NC(=O)NC2=C(Cl)Cl)CC1,91.8%,105%,98.9%,105%,101%,108%,-52.4% (active),103%,101%,86.3%,101%,12.6%,80.7%,80.7%,70.8%,97%,102%,99.1%,96.1%,103%
CC1(C)CC[C@]2(C(=O)O)CC[C@]3(C)C(=CCC4[C@@]5(C)C[C@@H](O)[C@@H]6OC(c7cccc([N+](=O)[O-])c7)OC[C@@]6(C)C5CC[C@]43C)C2C1 (stereo not given in full),73.6%,77.2%,41.7%,65.2%,65.4%,69.1%,71.8%,37.1%,90.9%,53%,60.1%,44.9%,86.7%,82%,85.3%,74.6%,36.8%,83.7%,103%,72.8%
CC(C)SC1=NC(=C(C(=N1)NC2=ClC=CC=C2)C#N)C3=CC=CC=C3,37.7%,69.3%,28%,72.9%,22.2%,76.6%,84.5%,35.2%,34.7%,71.4%,81.2%,59.6%,65.4%,78.9%,69.3%,78.4%,52.8%,44.9%,100%,89.1%
CC(=O)Nc1ccc(C)c(Nc2cc(-c3ccc(-n4cccn4)cc3)[nH]n2)c1,67%,57.9%,83.8%,51.7%,27.6%,113%,14.3%,60.2%,74.9%,67.1%,81.5%,19%,73.6%,82.8%,52.8%,60.6%,46.1%,41.3%,64.4%,19.2%
Oc1ccc(CSc2nnc(-c3ccncc3)o2)c2cccnc12,17.7%,22.7%,39.4%,12.3%,4.37% (active),-20.8% (active),11.6%,15.4%,31.3%,68.4%,26%,14.7%,2.27% (active),24.5%,7.2% (active),26.3%,3.07% (active),18%,-2.73% (active),25.4%
Cc1cc(F)cc(NS(=O)(=O)c2ccc(-c3cnc(C4CC4)o3)cc2)c1,19.8%,53.8%,46.9%,34.2%,13.8%,35.6%,8.89% (active),27.8%,47%,1.45% (active),23.7%,8.06% (active),59.2%,30.5%,-3.39% (active),63.6%,-5.64% (active),-1.6% (active),59.1%,19.5%
O=C(O)c1ccc(-n2cc(CNc3ccc(F)cc3)c(-c3ccc(C(F)(F)F)cc3)n2)cc1,93.3%,88.8%,89.9%,81.3%,84.4%,78.3%,93.8%,74%,105%,103%,98.2%,58.6%,97.6%,100%,88.2%,80.9%,63.9%,88.8%,90.9%,92.6%
COc1cc(C2CC(c3ccc(Nc4nc(NCCO)nc(Nc5ccc(Cl)cc5)n4)cc3)=Nc3c(N)nc(N)nc3N2)cc(OC)c1OC (stereo not given),74%,81.7%,82.2%,43.3%,56.3%,43.5%,60.7%,103%,46.9%,90.4%,65.7%,16.4%,85.7%,60.6%,45%,63%,77.6%,80.1%,92.1%,81.2%

# Source: PubChem BioAssay (NCI)
